The panel holds about 83,000 compounds, 20% with a hit somewhere; the sample as a whole holds those more often.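 Single-concentration screen, 48 h exposure, 96-well plates. Endpoint: percent growth. Below 10 = active.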 Active and inactive are the calls of the source.
Experiments:
Assay in all cases: NCI-60 one-dose screen, 48 h (100 = growth as untreated, 0 = no growth, -100 = all killed)
Conditions in all cases: 10 µM unless noted
[1] = system: T-47D breast
[2] = system: BT-549 breast
[3] = system: MDA-MB-435 melanoma
[4] = system: SW-620 colon
[5] = system: MCF7 breast
[6] = system: HCT-116 colon
[7] = system: HCC-2998 colon
[8] = system: KM12 colon

Measured: growth

CC[C@]12C=CCN3CC[C@@]4(c5cc(NC(=O)COc6cc(O)c7c(=O)cc(-c8ccccc8)oc7c6)c(OC)cc5N(C)[C@H]4[C@@](O)(C(=O)OC)[C@@H]1OC(C)=O)[C@@H]32
active: [1] -60.5% | [2] -36.2% | [3] -44.7% | [4] 7.84% | [5] -44.3% | [6] -89.2% | [7] -98.2% | [8] -82.2%

CNC1CCc2c(sc(NC(=O)c3ccc(C(C)(C)C)cc3)c2C(N)=O)C1 (centres undefined)
inactive: [1] 53.6% | [2] 74.7% | [3] 45.2% | [7] 28.6% | [8] 10%
active: [4] -53.5% | [5] -34.2% | [6] 3.12%

NC(=O)c1cccc(-n2ccc3cc(NC(=O)Nc4ccc(N5CCOCC5)c(C(F)(F)F)c4)ccc32)n1
active: [1] 1.29% | [2] -14.8% | [4] 4.98% | [5] 8.81% | [6] 0.168% | [8] -15.7%
inactive: [3] 10.5% | [7] 31.3%

O=C(O)c1ccc(-n2cc(CNc3cc(F)c(F)c(F)c3)c(-c3ccc(F)cc3)n2)cc1
inactive: [1] 85.5% | [2] 107% | [3] 96.1% | [4] 103% | [5] 58.3% | [6] 88.5% | [7] 102% | [8] 92.9%

CCOC(=O)c1c(Nc2ccccc2)nn2c(-c3ccccc3)ccnc12
inactive: [1] 91% | [2] 145% | [3] 96.1% | [4] 105% | [5] 91.8% | [6] 86.7% | [7] 97.1% | [8] 88.9%

COc1ccc(-n2c(/C=C3\C(=O)Nc4ccccc43)ccc2CO)cc1
inactive: [1] 88.8% | [2] 100% | [3] 94.8% | [4] 98.6% | [5] 93.3% | [6] 95.6% | [7] 113% | [8] 19.3%

NC(N)=Nc1ccc(Oc2cccc(NC(N)=Nc3ccc(Cl)c(C(F)(F)F)c3)c2)cn1
inactive: [1] 32.9% | [2] 60.4% | [3] 46.4% | [4] 38.5% | [5] 20.2% | [6] 15.8% | [7] 62.6% | [8] 24.7%

Oc1cccc2ccc(-c3nnc(SCc4ccc(O)c5ncccc45)o3)nc12
active: [5] 4.96% | [6] 5.66% | [8] 8.28%
inactive: [1] 16% | [2] 15.9% | [3] 12% | [4] 19.2% | [7] 27.6%

NS(=O)(=O)c1ccc(Nc2nc(SCc3ccccc3)nc3ccccc23)cc1
inactive: [1] 24.8% | [2] 66.7% | [3] 76.8% | [4] 61% | [5] 54.3% | [6] 53.2% | [7] 83% | [8] 27.8%

Cc1cc2ncc(-c3cc4ccccc4c(N4CCN(C)CC4)n3)nc2cc1C
active: [1] -54% | [3] -87.8% | [4] 1.46% | [5] -65% | [6] -85.7% | [7] -84.2% | [8] -3.53%
inactive: [2] 85.9%

Cc1c(F)cc(C(N)=O)cc1NCC(=O)Nc1ccc([N+](=O)[O-])cc1
inactive: [1] 102% | [2] 98% | [3] 99.8% | [4] 92.9% | [5] 87.1% | [6] 99.9% | [7] 105% | [8] 98.6%

O=C(Cn1cc(-c2ccccc2)nn1)Nc1nc(-c2ccc(Cl)cc2)cs1
inactive: [1] 95% | [2] 98.1% | [3] 95.7% | [4] 108% | [5] 87% | [6] 108% | [7] 105% | [8] 108%

CCN(CC)CCn1c2ccc(O)cc2c2sc3cc(OC)ccc3c(=O)c21
inactive: [1] 59.3% | [2] 68.1% | [3] 19.4% | [7] 36.6% | [8] 25%
active: [4] -50.8% | [5] -55.2% | [6] -46%

C=CCn1c(SCC(=O)Nc2ccc(C(=O)/C=C/c3ccc(Br)cc3)cc2)nnc1-c1c[nH]c2ccccc12
active: [6] -60.7%
inactive: [1] 60.7% | [2] 119% | [3] 94.7% | [4] 92.3% | [5] 22.8% | [7] 109% | [8] 89.3%

C=C1CC[C@@H]2[C@](C)(CO)[C@H](O)CC[C@@]2(C)[C@@H]1C/C(O)=C1\CCOC1=O
inactive: [1] 96.6% | [2] 109% | [3] 94.6% | [4] 94.9% | [5] 77% | [6] 95.4% | [7] 104% | [8] 111%

C#C[C@]1(O)CC[C@H]2[C@@H]3CC=C4c5sc(-c6ccc7c(c6)OCO7)nc5CC[C@]4(C)[C@H]3CC[C@@]21C
active: [3] -6.66% | [4] 2.53% | [5] -1.98% | [6] -9.63%
inactive: [1] 41.5% | [2] 26.1% | [7] 34% | [8] 14%

NC(=O)c1cccc(C#CCNC[C@H]2C[C@@H](n3ccc4c(Cl)ncnc43)[C@H](O)[C@@H]2O)c1
inactive: [1] 96.6% | [2] 102% | [4] 104% | [5] 96.5% | [6] 104% | [7] 107% | [8] 106%
active: [3] -89.6%

COC(=O)C[Se]C(=O)Cc1c(C)n(C(=O)c2ccc(Cl)cc2)c2ccc(OC)cc12
active: [6] 4.82%
inactive: [1] 83% | [2] 102% | [3] 39.6% | [4] 62.4% | [5] 28.2% | [7] 58.3% | [8] 26.4%

COc1cc(-c2nc3sccn3c2-c2ccnc(S(C)(=O)=O)n2)ccc1F
inactive: [1] 97.9% | [2] 92.2% | [3] 91.5% | [4] 99% | [5] 84.1% | [6] 103% | [7] 100% | [8] 102%

CCO/C=N/C1=C(C#N)C(c2ccc(F)cc2)c2sc3c(CC)cccc3c2O1 (centres undefined)
active: [3] -12.9%
inactive: [1] 42.7% | [2] 27.7% | [4] 30.1% | [5] 14.8% | [6] 16.2% | [7] 15.6% | [8] 14.8%

O=C1/C(=C/C=C/c2ccco2)SC(=S)N1C1CCCCC1
inactive: [1] 68.8% | [2] 111% | [3] 85.3% | [4] 92.2% | [5] 54.3% | [6] 99.8% | [7] 97.3% | [8] 96.9%

N#Cc1c(-c2cccs2)cc(-c2cnccn2)nc1SCC(=O)Nc1ccc(Br)cc1
inactive: [1] 96.2% | [2] 65.4% | [3] 74.4% | [4] 77.3% | [5] 66.6% | [6] 69% | [7] 99.7% | [8] 97.7%

O=C(CSc1nc2ccccc2c(=O)n1-c1ccc(Cl)cc1)N/N=C/c1ccc(N2CCCCC2)cc1
inactive: [1] 74.6% | [2] 104% | [3] 86.9% | [4] 65.9% | [5] 67.5% | [6] 36.9% | [7] 118% | [8] 96.4%

COc1cc(OC)c(S(N)(=O)=O)cc1C(C)=O
inactive: [1] 98.3% | [2] 115% | [3] 107% | [4] 113% | [5] 89.8% | [6] 114% | [7] 106% | [8] 104%

COCCNc1ccc2ncc(C#Cc3cncc(C(=O)Nc4ccc(CN5CCN(C)CC5)c(C(F)(F)F)c4)c3)n2n1
active: [1] -7.3% | [2] -36.7% | [3] -24.8% | [4] -54.1% | [5] -30.7% | [6] -66.9% | [7] -23.6% | [8] -9.09%

CCOC(=O)C(=O)/C(=C\c1ccc(Cl)cc1)C(=O)N1C(=S)NC(=O)C1CC(C)C (centres undefined)
inactive: [1] 98.2% | [2] 108% | [3] 98.6% | [4] 104% | [5] 92% | [6] 99.3% | [7] 101% | [8] 98.8%

COc1ccc(NC(=O)CSc2nnc(-c3ccc4nc(-c5ccccc5)[nH]c4c3)o2)cc1
inactive: [1] 94.7% | [2] 93.5% | [3] 100% | [4] 104% | [5] 86.2% | [6] 102% | [7] 114% | [8] 99.4%

CN1CCN(c2ccc(/C=N/Nc3nc4ccccc4c(=O)n3-c3ccccc3)cc2)CC1
inactive: [1] 92.6% | [2] 108% | [3] 104% | [4] 99.6% | [5] 93.3% | [6] 99% | [7] 103% | [8] 99.8%
